# In PubChem BioAssay:
# Active and inactive are the calls of the source.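 The calls were made as follows, unless noted: active = inhibition of the reporter signal at or above 50%; inactive = inhibition below 50%.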
# Assays:
# [1] = inhibitors of TNFa-induced NFkB p65 translocation, primary screen, imaging, HUVEC, MLSMR starter and 10KST1 sets (AID 438;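 active = inhibition above 20% together with a positive visual image hit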;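 also: compound added about 3h40 before a 20 min TNFalpha stimulation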;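 as to inhibition: signal is the nuclear over cytoplasmic p65 intensity ratio per well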); settings: HUVEC TNFa-induced p65 nuclear translocation; cell count: measured here: nuclei count (cytotoxicity indicator), at 2.08 µM; inhibition: at 2 µM, stronger effect = higher value, 0% TNFa-plus-vehicle, 100% no-TNFa wells
# [2] = inhibitors of mutant huntingtin aggregation, primary screen, imaging, exon1htt(103Q)mCFP cells, high-content imaging (AID 483;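 active = visual image review flags a hit and inhibition of aggregation exceeds 20%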;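 also: compound exposure lasted 3 days before fixation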;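 as to nuclei count: percent of the per-plate median nuclei count of sample wells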); settings: exon1htt(103Q)mCFP cell line, aggregate imaging, at 2 µM; inhibition of aggregation: stronger effect = higher value; nuclei count: measured here: cell count, toxicity
# [3] = inhibitors of E-selectin induction by TNFa, primary screen, imaging, HUVEC, immunofluorescence, MLSMR starter and 10KST1 sets (AID 487;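 active = visually confirmed hit in the image check and inhibition above 20%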;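 as to inhibition: signal is fraction of cell area covered by stained E-selectin grains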;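 as to nuclei count: 100% = median nuclei count of all wells on the same plate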); settings: HUVEC TNFalpha-induced E-selectin immunofluorescence imaging, at 2 µM; inhibition: stronger effect = higher value; nuclei count: measured here: cell number, toxicity
# [4] = target: Voltage-gated potassium channel subunit beta-2 (Rattus norvegicus) (UniProt P62483); test: KvBeta enzyme negative modulators, primary screen, biochemical, NADPH fluorescence (AID 622;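 active = fluorescence slope higher than the sample average by over 3 SD, cut at about -0.22 in these data, passing the limit was not always enough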;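 also: slope of raw intensity against log time taken from 70 to 1610 s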); settings: recombinant KvBeta, 4-cyanobenzaldehyde reduction, at 10 µM, stronger effect = higher value
# [5] = target: Voltage-gated potassium channel subunit beta-2 (Rattus norvegicus) (UniProt P62483); test: KvBeta positive modulators, primary screen, biochemical, NADPH fluorescence (AID 623;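 active = NADPH fluorescence slope more negative than the mean of all samples by about 3 SD, 99.7% confidence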;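 also: fluorescence intensity change per second fitted from 20 to 320 s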); settings: Recombinant KvBeta, NADPH fluorescence decrease slope, 10 min; at 10 µM; stronger effect = lower value
# [6] = target: Alpha-2C adrenergic receptor (Homo sapiens) (UniProt P18825); test: modulators of alpha2C/GIRK thallium flux, primary screen, cell-based, HEK293 alpha2C/GIRK1/2 (AID 624;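 active = fluorescence slope after compound addition differing from the mean of all screened samples at 99.7% confidence, in either direction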;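 also: slope of fluorescence ratio to pre-addition baseline per second over 15 to 24 s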); settings: thallium flux BTC fluorescence, at 10 µM, actives lie on both sides
# [7] = inhibitors of Sendai virus-induced IRF3 signaling, primary screen, TLR/RLR signaling modifier project, cell-based, Sendai virus stimulus, luciferase, 10K MLSCN set (AID 602276;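 active = inhibition at or above 50% at 10 µM; inactive = inhibition below 50%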;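 also: firefly luciferase from ISG56 promoter only with Renilla not read in this screen; 0% = Sendai virus plus DMSO and 100% = medium plus DMSO without virus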); settings: HEK293 RL24 IRF3 luciferase reporter, at 10 µM, stronger effect = higher value
# [8] = inhibitors of poly I:C-induced TLR3 signaling, primary screen, cell-based, poly I:C stimulus, luciferase, 10K MLSCN set (AID 602277); settings: HEK293-TLR3 RL24 IRF3 luciferase reporter, at 10 µM, stronger effect = higher value
# Chain of Voltage-gated potassium channel subunit beta-2 (Rattus norvegicus) (P62483 whole entry, looked up): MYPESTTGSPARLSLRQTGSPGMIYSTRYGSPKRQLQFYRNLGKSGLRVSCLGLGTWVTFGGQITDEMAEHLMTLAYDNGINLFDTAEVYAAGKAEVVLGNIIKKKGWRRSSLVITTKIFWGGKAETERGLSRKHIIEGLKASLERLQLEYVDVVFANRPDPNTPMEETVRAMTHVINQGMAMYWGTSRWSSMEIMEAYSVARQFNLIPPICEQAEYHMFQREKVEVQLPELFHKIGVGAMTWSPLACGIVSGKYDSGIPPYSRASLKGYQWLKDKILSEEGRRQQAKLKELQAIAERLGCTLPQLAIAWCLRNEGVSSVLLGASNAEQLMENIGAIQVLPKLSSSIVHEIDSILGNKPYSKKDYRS
# Chain of Alpha-2C adrenergic receptor (Homo sapiens) (P18825 whole entry, looked up): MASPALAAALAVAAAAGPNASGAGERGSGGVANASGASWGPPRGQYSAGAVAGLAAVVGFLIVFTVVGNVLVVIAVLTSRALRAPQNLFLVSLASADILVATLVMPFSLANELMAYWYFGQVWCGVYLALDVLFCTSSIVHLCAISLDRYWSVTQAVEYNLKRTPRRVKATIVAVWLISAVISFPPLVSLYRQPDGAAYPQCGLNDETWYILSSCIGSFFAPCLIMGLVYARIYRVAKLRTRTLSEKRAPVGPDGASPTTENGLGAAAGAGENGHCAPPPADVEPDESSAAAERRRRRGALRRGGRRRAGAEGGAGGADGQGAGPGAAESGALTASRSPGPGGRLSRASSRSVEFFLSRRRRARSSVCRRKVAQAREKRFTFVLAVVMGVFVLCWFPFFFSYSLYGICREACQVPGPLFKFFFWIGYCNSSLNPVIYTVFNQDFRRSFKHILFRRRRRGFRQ
SMILES,cell count [1],inhibition [1],inhibition of aggregation [2],nuclei count [2] [%],inhibition [3],nuclei count [3] [%],fluorescence slope [4],NADPH fluorescence slope [5],slope [6],inhibition [7],inhibition [8]
COc1ccc(C2(C(=O)Nc3cc(C)on3)CCOCC2)cc1,312,0.4% (inactive),10.1% (inactive),108,-51.8% (inactive),134,-0.388 (inactive),-4.8e-05 (inactive),0.00489 (inactive),13.8% (inactive),5.89% (inactive)
Cc1cc(OCC(=O)N2CCOCC2)cc2oc(=O)c3ccccc3c12,352,6.7% (inactive),-9.5% (inactive),90.7,3.4% (inactive),124,-0.329 (inactive),2.7e-05 (inactive),0.00625 (inactive),-4.13% (inactive),-8.03% (inactive)
Cc1cccc(-n2c(SCc3cc(=O)n4ccsc4n3)nc3ccccc32)c1,439,5.1% (inactive),-3.6% (inactive),97.1,-73.8% (inactive),112,-0.525 (inactive),1.8e-05 (inactive),0.00495 (inactive),-11% (inactive),-9.49% (inactive)
CC(C)Sc1nc2c(c(=O)n1-c1ccc(F)cc1)SCC2,384,-5.2% (inactive),-10.1% (inactive),106,-22% (inactive),108,-0.519 (inactive),-8.5e-05 (inactive),0.00437 (inactive),-15.9% (inactive),-9.58% (inactive)
c1ccc(CCc2nc(-c3cccnc3)no2)cc1,647,3.1% (inactive),5% (inactive),93,-102% (inactive),132,-0.636 (inactive),1.1e-05 (inactive),0.00345 (inactive),-30.7% (inactive),-90.7% (inactive)
O=C(Nc1cccc(NC(=O)c2ccco2)c1)c1ccc2c(c1)OCO2,696,-6.1% (inactive),-10.2% (inactive),108,-70.1% (inactive),121,-0.418 (inactive),2.7e-06 (inactive),0.00264 (inactive),7.09% (inactive),-29.5% (inactive)
O=C(O)c1cccc(NC(=O)C2C3C=CC(C3)C2C(=O)OCC(F)(F)C(F)F)c1 (configuration not stated),683,8.3% (inactive),28.9% (inactive),47.7,-33.6% (inactive),98.7,-0.38 (inactive),-3.4e-05 (inactive),0.00482 (inactive),10.2% (inactive),26% (inactive)
O=c1/c(=C/c2ccco2)sc2nc(-c3ccccc3Br)nn12,343,0.2% (inactive),14.2% (inactive),107,-34.7% (inactive),118,-0.585 (inactive),-2.3e-05 (inactive),0.00315 (inactive),16.2% (inactive),18.1% (inactive)
COc1ccc(C(=O)NC(=O)CSc2nnc(-c3ccco3)n2-c2ccccc2)cc1,447,14.6% (inactive),-9.6% (inactive),104,-9.4% (inactive),107,-0.324 (inactive),-7e-05 (inactive),0.0052 (inactive),5.3% (inactive),10.1% (inactive)
COCCNC(=O)CN1CCC(NC(=O)Nc2ccc(C(F)(F)F)cc2)CC1,515,0.8% (inactive),-24.7% (inactive),70.9,-85% (inactive),96.8,-0.296 (inactive),-4.5e-05 (inactive),0.0053 (inactive),5.43% (inactive),3.51% (inactive)
CCOc1ccc(NC(=O)CCN2CCN(c3ccccc3)CC2)cc1,696,-6.4% (inactive),8.3% (inactive),101,-44.6% (inactive),105,-0.261 (inactive),-1.2e-05 (inactive),0.00485 (inactive),20.2% (inactive),16.6% (inactive)
Nc1nnc(-c2cn(-c3ccccc3)nc2-c2ccccc2)o1,523,-12.5% (inactive),-7.1% (inactive),90.3,-16.3% (inactive),113,-0.481 (inactive),1.3e-05 (inactive),0.00498 (inactive),-22.2% (inactive),-23.6% (inactive)
C=CCn1c(COc2ccc(CC)cc2)nnc1SC/C(O)=C(\C#N)c1nc2ccccc2[nH]1,705,-4.3% (inactive),3.6% (inactive),101,-10.1% (inactive),108,-0.379 (inactive),8.9e-06 (inactive),0.0031 (inactive),21.3% (inactive),14.4% (inactive)
Cc1nnc(SC(=O)N2c3ccccc3Sc3ccccc32)s1,348,12% (inactive),39.8% (active),99.9,27.8% (inactive),107,-0.31 (inactive),-1.7e-05 (inactive),0.00696 (inactive),5.05% (inactive),65.9% (active)
COc1ccc(-c2c3c(=O)n(C)c(=O)n(C)c3cn2-c2cccc(OC)c2)cc1,430,5.2% (inactive),5.3% (inactive),110,-50.3% (inactive),99.9,-0.605 (inactive),6.5e-06 (inactive),0.00638 (inactive),-0.838% (inactive),0.686% (inactive)
O=C(CS(=O)(=O)c1cn(Cc2ccc(Cl)cc2)c2ccccc12)N1CCOCC1,531,4.3% (inactive),37.8% (inactive),91.1,-8.5% (inactive),110,-0.504 (inactive),7.7e-07 (inactive),0.00671 (inactive),5.23% (inactive),17.5% (inactive)
COc1ccc(C)cc1NC(=O)CN1CCN(S(=O)(=O)c2ccc(Cl)cc2)CC1,409,-1.5% (inactive),4.2% (inactive),104,-76.7% (inactive),98.9,-0.41 (inactive),-3e-05 (inactive),0.0018 (inactive),5.97% (inactive),15.6% (inactive)
O=C1c2ccccc2C(=O)N1CCN1CCCCC1,528,0.3% (inactive),-9.5% (inactive),113,-58.5% (inactive),117,-0.327 (inactive),-5e-05 (inactive),0.00644 (inactive),-8.79% (inactive),-2.11% (inactive)
COc1ccc(C(=O)OCC(=O)NCc2ccco2)cc1OC,573,-18.9% (inactive),-1.1% (inactive),107,-12.3% (inactive),121,-0.467 (inactive),-7.7e-05 (inactive),0.00497 (inactive),17.6% (inactive),27.6% (inactive)
CC(=O)N1CCc2c(sc(NC(=O)c3ccc(S(=O)(=O)N(C)C)cc3)c2C#N)C1,660,-0.8% (inactive),18.5% (inactive),87.4,7.9% (inactive),93,-0.52 (inactive),-3.5e-05 (inactive),0.0064 (inactive),-4.77% (inactive),22.6% (inactive)
COc1cccc(OCCSc2nnc3sc4ccccc4n23)c1,548,-6.3% (inactive),0.2% (inactive),89,-24.1% (inactive),127,-0.463 (inactive),-0.000108 (inactive),0.00727 (inactive),-10.1% (inactive),-31.6% (inactive)
Cc1ccccc1C(=O)NC1CCN(Cc2nnnn2Cc2ccccc2)CC1,551,-30.6% (inactive),-10.9% (inactive),110,-36.5% (inactive),111,-0.585 (inactive),-4.3e-05 (inactive),0.00483 (inactive),7.81% (inactive),19.8% (inactive)
CCOc1ccc(S(=O)(=O)n2c(C)nc3ccccc32)cc1,781,-5.8% (inactive),-0.6% (inactive),101,-99.9% (inactive),115,-0.627 (inactive),9.2e-06 (inactive),0.00517 (inactive),49.1% (inactive),5.17% (inactive)
CN1CC(=O)N(CC(=O)NCCc2ccc(F)cc2)c2ccccc2C1=O,214,21% (inactive),16.8% (inactive),110,-1.2% (inactive),90.4,-0.602 (inactive),-2.2e-05 (inactive),0.0102 (inactive),10.8% (inactive),9.93% (inactive)
O=C(NCc1cccnc1)c1ccc(Cl)c(Cl)c1,751,-5% (inactive),25.4% (inactive),102,16.9% (inactive),102,-0.639 (inactive),-5.9e-06 (inactive),0.00439 (inactive),17% (inactive),7.17% (inactive)
Cc1ccc2[nH]c(=O)c(C(c3nnnn3CCc3ccccc3)N3CCOCC3)cc2c1 (configuration not stated),715,-3.9% (inactive),1.1% (inactive),99,-38.7% (inactive),95.6,-0.482 (inactive),-4.6e-05 (inactive),0.0072 (inactive),0.935% (inactive),26.5% (inactive)
CCC(C)(C)n1nnnc1C(c1ccc(OC)c(OC)c1)N1CCN(c2ccccc2)CC1 (configuration not stated),252,10.9% (inactive),0.9% (inactive),80.9,1.7% (inactive),94.4,-0.473 (inactive),-0.000151 (inactive),0.0062 (inactive),18.8% (inactive),39.6% (inactive)
